NPR2 activator = human GC-B receptor activators, primary screen, HEK293 GC-B cells, cGMP TR-FRET, EC30 CNP; 0% at EC30 CNP, 100% saturating CNP; actives 0.11% (n = 370,000); Atrial natriuretic peptide receptor 2 (Homo sapiens), P20594; activation, % at 10 µM;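 active = activation at 10 µM reaching about 35% in either raw or pattern-adjusted values, limit read from the data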
ADAM17 inh = ADAM17 inhibitors, primary screen, biochemical, QFRET; Disintegrin and metalloproteinase domain-containing protein 17 (Homo sapiens), P78536; recombinant ADAM17, EDANS/DABCYL FRET peptide cleavage; inhibition, % at 6.95 µM; actives 0.83% (n = 370,000);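 active = inhibition above the mean of compounds lying between control limits plus 3 SD, set per campaign, cut at about 8.5% in these data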;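 also: 0% = DMSO-only wells as the low control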
proKLK7 act = proKLK7 zymogen activators, primary screen, biochemical, fluorescence intensity | AID 652039, 2013 | purified proKLK7, EDANS-DABCYL substrate fluorescence; 100% is mature enzyme control, 0% vehicle | activation, % at 7 µM | actives 0.9% (n = 370,000);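 active = activation above the mean of all tested compounds plus 3 SD, computed per campaign excluding outliers beyond control limits, cut at about 13% in these data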
ADAM10 inh = human ADAM10 inhibitors, primary screen, biochemical, QFRET, HTS; recombinant ADAM10, EDANS/DABCYL FRET peptide cleavage, 3 h; inhibition, % at 7 µM; actives 0.62% (n = 370,000); AID 720582, 2013;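 active = inhibition above a per-campaign cutoff equal to the mean of compounds falling between control-based bounds plus 3 SD, cut at about 20% in these data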;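 also: 0% = DMSO wells while the 100% control is not disclosed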
Target sequence (O14672 214-748 limits assumed): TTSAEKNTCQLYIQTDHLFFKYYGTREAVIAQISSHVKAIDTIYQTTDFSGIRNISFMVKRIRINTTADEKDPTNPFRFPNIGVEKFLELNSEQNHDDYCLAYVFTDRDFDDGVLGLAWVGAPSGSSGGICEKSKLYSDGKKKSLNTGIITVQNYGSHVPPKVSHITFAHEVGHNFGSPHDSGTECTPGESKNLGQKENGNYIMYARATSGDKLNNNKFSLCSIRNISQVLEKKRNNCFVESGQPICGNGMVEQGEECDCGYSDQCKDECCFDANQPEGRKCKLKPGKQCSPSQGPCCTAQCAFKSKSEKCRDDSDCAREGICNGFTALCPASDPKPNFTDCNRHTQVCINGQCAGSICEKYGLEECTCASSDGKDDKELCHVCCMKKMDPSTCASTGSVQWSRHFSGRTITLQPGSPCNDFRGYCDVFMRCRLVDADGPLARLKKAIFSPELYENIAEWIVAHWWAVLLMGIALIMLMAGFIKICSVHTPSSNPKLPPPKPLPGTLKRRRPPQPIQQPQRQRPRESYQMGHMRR
NPR1 activator = GC-A stimulated cGMP production enhancers – HEK293 GC-A cells, cGMP TR-FRET, EC30 ANP, primary screen; actives 0.14% (n = 370,000); 0% at EC30 ANP, 100% saturating ANP; AID 1671463, 2021; activation, % at 10 µM; in the data active = activation above about 40%
ADAM10 confirm = human ADAM10 inhibitors, confirmation, biochemical, QFRET, triplicate; shares compounds with ADAM10 inh; ADAM10 QFRET peptide cleavage, EDANS fluorescence; inhibition, % at 6.95 µM; actives 1% (n = 2,100);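 active = inhibition above about 20% chosen separately for each screening run, limit read from the data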;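 also: 0% = DMSO wells and 100% = marimastat wells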
ADAM17 counter = ADAM17 inhibitors, counter-screen for ADAM10 exosite inhibitor project, biochemical, QFRET, high throughput; shares compounds with ADAM10 inh; ADAM17 QFRET peptide cleavage, EDANS fluorescence; inhibition, % at 6.95 µM; actives 0.5% (n = 2,100); AID 743214, 2013;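 active = mean triplicate inhibition above the solvent-only control wells' mean plus 3 SD, cut at about 12% in these data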;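 also: 0% = DMSO wells and 100% = marimastat wells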
* = called active by the depositor; i = inactive; . = no result shown; ! = a repeat was not active. The list is not random: actives were taken first. Their share in the collection is about 2.2%.

SMILES	NPR2 activator	ADAM17 inh	proKLK7 act	ADAM10 inh	NPR1 activator	ADAM10 confirm	ADAM17 counter
CN(C(=O)c1cncc(Br)c1)c1c(N)n(Cc2ccccc2)c(=O)[nH]c1=O	4	-1	0	82*	1	1	0
COc1cccc(C(O)c2nc(/C=C/c3ccc(C(F)(F)F)cc3)cs2)c1 (stereo not given)	7	6	0	6	1	.	.
COCCOC(=O)C1=C(C)NC(C)=C(C(=O)OC(C)C)C1c1cccc([N+](=O)[O-])c1 (stereo not given)	-10	3	0	22*!	-16	1	0
O=c1c2ccccc2ncn1Cc1ccc2c(c1)OCO2	6	-3	0	0	4	.	.
C=CCn1c(COc2ccc(C)cc2)nnc1SCC(=O)Nc1ccc(Oc2ccccc2)cc1	9	5	1	1	2	.	.
COc1cccc(S(=O)(=O)Nc2ccc(C(O)(C(F)(F)F)C(F)(F)F)cc2)c1	-2	3	-1	20*	-2	-2	0
O[C@H](COc1cccc(Cl)c1)CN1CCC(C(O)(c2ccccc2)c2ccccc2)CC1	-9	2	0	6	-14	.	.
O=C(NC1CCCCN(Cc2cccc(C(F)(F)F)c2)C1=O)c1ccc(-c2ccccc2)cc1 (stereo not given)	0	-7	-1	-5	-2	.	.
Nc1c(-c2ccccc2)c(CSc2nc3ccccc3[nH]2)nn1-c1ccc(Cl)cc1	7	4	-1	29*	3	5	3
CC(C)Oc1ccc(CC(=O)NNC(=S)Nc2ccccc2)cc1	-5	8	-2	27*	2	1	0
Cc1ccc(C2(c3ccc(C)cc3)CC2C(=O)Nc2ccc([N+](=O)[O-])cc2O)cc1 (stereo not given)	-1	19*	0	42*	11	11	4
Cc1ccc(C(c2cc(Br)ccc2O)N2CCSCC2)cc1 (stereo not given)	-10	6	1	25*	-6	1	0
COc1ccc(CNC(=O)c2cccc(S(=O)(=O)N3CCN(c4ccc(F)cc4)CC3)c2)cc1	4	8	1	22*	1	6	2
O=C(Nc1ccc(OC(F)F)c(Cl)c1)C(c1ccccc1)c1ccccc1	-1	14*	0	28*	4	7	4
S=C(Nc1ccc(Oc2ccccc2)cc1)N1CCN(c2ccccn2)CC1	2	5	0	22*	7	2	-1
O=C(Nc1cccc(F)c1)Nc1cccc(Cl)c1	1	4	0	23*	-4	1	0
CCOC(=O)c1c(NC(=O)CSc2nnc(-c3ccccc3)n2CC)sc(C(C)=O)c1C	-12	4	1	23*	-15	-2	0
CCn1c(COc2ccccc2)nnc1SCC(=O)Nc1ccc(Oc2ccccc2)cc1	-3	-1	0	3	0	.	.
COc1ccc2c(c1)CNC2CS(=O)(=O)NCCc1ccccc1 (stereo not given)	-2	-21	-1	-83	-3	.	.
CN(C)c1ccc(C(CNS(=O)(=O)c2ccc(F)cc2)c2c[nH]c3ccccc23)cc1 (stereo not given)	-2	7	0	22*	-10	13	3
CCOc1cccc(C(=O)Nc2ccc(N(CC)CC)cc2)c1	-7	-2	1	27*	-4	2	1
COC(=O)c1cc(NC(=O)CN(c2ccc(OC)cc2)S(=O)(=O)c2ccc(F)cc2)ccc1Cl	-7	9	0	22*	-1	10	2
C=CC[C@@H](CC(=O)NCCO)C(=O)N[C@@H](COC(=O)[C@@H](CC=C)Cc1ccc(F)cc1)Cc1c[nH]c2ccccc12	-1	3	0	7	-2	.	.
Cc1cc(C)c(C#N)c(SCc2ccccc2)n1	0	8	0	23*	-2	1	1
N#Cc1c(-c2ccco2)cc(C2CC2)nc1N	1	-242	-5	i	3	.	.
SMILES	NPR2 activator	ADAM17 inh	proKLK7 act	ADAM10 inh	NPR1 activator	ADAM10 confirm	ADAM17 counter
CC(=O)N1CCc2c1cccc2S(=O)(=O)NC(CC(C)C)C(=O)Nc1ccc(Cl)c(Cl)c1 (stereo not given)	-5	2	0	5	-5	.	.
Oc1ccc(C[C@H]2CNC(=S)N2CC2CCCN2C[C@H](Cc2ccccc2)N2C[C@H](Cc3ccc(O)cc3)N(CC3CCCCC3)C2=S)cc1 (stereo not given in full)	4	4	0	25*	1	15	6
CC(C)=CC(=O)Nc1ccc(S(=O)(=O)Nc2onc(C)c2C)cc1	2	-3	0	-4	3	.	.
Nc1ccccc1C=C1Cc2ccccc2C1=O	1	-7	0	-15	-5	.	.
Cc1onc(-c2ccccc2)c1-c1nnc(COC(=O)c2ccc(O)cc2)o1	0	7	0	22*	-5	0	0
CC1CCCN(S(=O)(=O)c2ccc(NC(=O)CN3C(=O)NC(C)(c4ccccc4)C3=O)cc2)C1 (stereo not given)	7	5	0	20*	1	4	1
Fc1ccc(Cn2ccc3ccc(-c4ccc5ccn(Cc6ccccc6)c5c4)cc32)cc1	-1	-26	-2	-82	1	.	.
O=C(CSc1nc2ccccc2c(=O)n1-c1ccc(Cl)cc1)NNC(=S)Nc1ccccc1	-3	8	0	19	-2	.	.
O=C(OCC#CCSc1nnc(-c2ccc(Cl)cc2)o1)c1ccc(F)cc1	-9	-2	.	3	-4	.	.
COC[C@@H](OC(C)=O)[C@H]1OCc2ccccc2[C@@H]1/C=C/c1ccccc1	-2	-1	0	0	10	.	.
O=C(Cc1noc2ccccc12)NNC(=S)Nc1ccccc1	-6	6	0	20*	3	5	1

Source: PubChem BioAssay (several laboratories)
